High-throughput results: PubChem BioAssay, several laboratories
PLC-gamma1 inh = PLC-gamma1 enzyme inhibitors, primary screen, biochemical, fluorescence, purified enzyme | 370,000 tested, 0.84% active | 1-phosphatidylinositol 4,5-bisphosphate phosphodiesterase gamma-1 (Homo sapiens), P19174 | fluorogenic substrate | inhibition, % at 12.2 µM; in the data active = inhibition above about 9.5%
sPLA2-III inh = human group III sPLA2 inhibitors, primary screen, biochemical, QFRET, BODIPY PC-A2 liposome substrate | QFRET BODIPY PC-A2 liposome hydrolysis, fluorescence | inhibition, % at 12.2 µM | AID 743126, 2013 | Group 3 secretory phospholipase A2 (Homo sapiens), Q9NZ20 | 370,000 tested, 0.56% active;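 active = inhibition above mean plus 3 SD of compounds lying within the high and low control bounds, cut at about 19% in these data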;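 also: 0% = median of test compound wells and 100% = no enzyme DMSO wells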
HIF act = HIF pathway transcriptional activators, primary screen, cell-based, U2OS HRE-luciferase, luminescence; 300,000 tested, 0.32% active; U2OS HRE-luciferase reporter; normalized: DMSO 0%, desferrioxamine 100%; activation, % at 7.5 µM (by protocol);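 active = mean activation of at least 10% of the iron chelator positive control signal, with at least half of replicates also reaching 10%; inconclusive = mean and replicate majority disagree about reaching 10%; inactive = mean and most replicates under 10%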
AHR act = AHR activators, primary screen, cell-based, luminescence, luciferase reporter, human | 320,000 tested, 2.5% active | AID 2796, 2010 | Aryl hydrocarbon receptor (Homo sapiens), P35869 | AHR-responsive luciferase reporter cells | activation, % at 5 µM; in the data active = activation above about 47%;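 also: 0% = vehicle wells and 100% = reference agonist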
PLC-beta3 inh = human PLC-beta3 inhibitors, primary screen, biochemical, fluorescence; 1-phosphatidylinositol 4,5-bisphosphate phosphodiesterase beta-3 (Homo sapiens), Q01970; Purified PLC-beta3, fluorogenic substrate; inhibition, % at 12.2 µM; 370,000 tested, 0.18% active; AID 720704, 2013; in the data active = inhibition above about 11%;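 also: 0% = median of compound wells on plate and 100% = full blocker control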
CR mimetic SO = reduction of superoxide in aged yeast, primary screen, HTS | S. cerevisiae aged cells, superoxide DHE fluorescence; hits give low values | superoxide response (% of plate mean), % at 10 µM | 330,000 tested, 0.18% active;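 active = superoxide response under a set limit, about three screen SD below normal, cut at about 65% in these data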;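 also: yeast aged for seven days with compound at 30 °C before DHE staining; 100% = average MFI of all compound-treated wells on the plate with controls excluded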
The depositor's hits bear a star; i = inactive; ? = inconclusive; / = not tested or not shown. Hits are enriched below; roughly 3.9% of the tested compounds scored in any of these assays.

SMILES | PLC-gamma1 inh | sPLA2-III inh | HIF act | AHR act | PLC-beta3 inh | CR mimetic SO
CCOc1ccc(C(=O)NC(=S)Nc2ccccn2)cc1[N+](=O)[O-] | 3 | 4 | 1 | 0 | 7 | 91
S=c1[nH]nc(-c2n[nH]c3c2CCC3)n1N=Cc1ccc(Br)s1 | -4 | -10 | / | / | -2 | /
CCCCOCCCNC(=O)C[C@H]1C[C@@]2(C(=O)OC)C(=C[C@H](C(C)C)O[C@@H]2C2CC2)N(Cc2ccco2)C1=O | 1 | -12 | / | / | 3 | /
Cc1ccccc1CCNC(=O)C1CCCN(c2cnccn2)C1 (configuration not stated) | -21 | 2 | 0 | 48* | -41 | 92
CN(C)c1ccc(N=Nc2ccc3ncccc3c2)cc1 | -2 | 10 | / | / | 2 | /
COc1ccc(S(=O)(=O)/N=C2\C=C(Nc3ccc(O)cc3)C(=O)c3ccccc32)cc1 | 18* | -39 | -7 | -9 | 4 | 121
COc1ccc(Nc2nnc(-c3ccc(O)cc3)c3ccccc23)cc1C(N)=O | -47 | -5 | 1 | 47 | -70 | 94
Cc1ccc(/C=N/NC(=O)c2cc(C)oc2C)cc1 | -2 | -2 | 5 | 43 | -5 | 103
O=C(NCCc1ccc(Cl)cc1)c1ccc2c(c1)ncn2C1CCCCC1 | -1 | -1 | / | / | -4 | /
COc1ccc(Nc2nc(-c3ccccc3)nc3ccccc23)c(OC)c1 | -206 | -6 | 0 | 28 | -232 | 123
NC(=O)/C(N=Nc1ccccc1)=N/Nc1ccccc1 | 1 | 8 | 0 | 18 | -3 | 97
CCN(CC)CCN1C(=O)C2C(C(=O)Nc3cc(C)cc(C)c3)C3C=CC2(O3)C1C(=O)NC1CCCCC1 (configuration not stated) | 1 | -3 | 0 | -2 | -4 | 93
CCCCN1CC(COCc2ccccc2)Oc2cccc(Oc3ccc(SC)c(C)c3)c2S1(=O)=O (configuration not stated) | 0 | 5 | / | / | 1 | /
CC(C)C(=O)NC(c1cccc([N+](=O)[O-])c1)c1ccc2cccnc2c1O (configuration not stated) | 0 | 23* | 95* | 0 | -5 | 130
COc1ccccc1/C=C/C(=O)Nc1cccnc1 | -4 | 1 | 2 | 58* | -11 | 100
Oc1ccc(Cl)cc1-c1cc(-c2ccco2)[nH]n1 | -5 | -33 | 1 | 47* | -5 | 89
Cc1ccccc1NS(=O)(=O)c1cc(C(=O)NCCSC2CCCCC2)ccc1C | 4 | -37 | 0 | 1 | 3 | 92
Cc1ccc(C)c(OCC(=O)O/N=C(\N)c2cccc([N+](=O)[O-])c2)c1 | 9 | 9 | 114* | -1 | -1 | 95
COc1cc(C(=O)NC2CC2)cc(OC)c1OC | 5 | 13 | / | / | 1 | /
CCOC(=O)C1=CCN(S(=O)(=O)c2cccc(Cl)c2)C1c1ccc(Cl)cc1 (configuration not stated) | -1 | 1 | / | / | 2 | /
COc1cccc(-n2c(SCC(N)=O)nc3c([nH]c4ccccc43)c2=O)c1 | -1 | 2 | 1 | 75* | -1 | 102
COc1ccc(/C=N/Nc2cc(C)nc3ccc(Br)cc23)cc1 | -119 | -9 | -11 | 71* | -160 | 89
O=[N+]([O-])c1ccc(Oc2cccc(F)c2)c2ccncc12 | -4 | 3 | 0 | 55* | -1 | 77
O=C(NCCc1c[nH]c2ccccc12)OCc1cn(-c2ccc(F)cc2F)nn1 | -1 | -82 | / | / | -1 | /
O=Cc1cn(-c2ccccc2)nc1-c1ccncc1 | 8 | 7 | 3 | 60* | -3 | 89
SMILES | PLC-gamma1 inh | sPLA2-III inh | HIF act | AHR act | PLC-beta3 inh | CR mimetic SO
Fc1ccccc1Cn1ccc2ccc(-c3ccc4ccn(Cc5ccccc5F)c4c3)cc21 | 0 | 3 | / | / | -6 | /
O=C(Nc1nc(-c2cccc3ccccc23)cs1)c1cnccn1 | -6 | 5 | 1 | 49* | -6 | 99
O=C(NCC1CCCO1)c1cc(-c2ccccc2)on1 (configuration not stated) | 7 | 0 | 15* | 5 | 8 | 94
COc1ccc(NC(=S)Nc2ccc(N)c([N+](=O)[O-])c2)cc1 | 1 | 16 | 4 | 62* | 4 | 90
CN1CCc2c(sc(/N=C/c3c[nH]c4ccccc34)c2C#N)C1 | -94 | -12 | 2 | 48* | -137 | 104
O=C(Cc1nc2ccccc2[nH]1)N/N=C/c1ccccc1 | -132 | -11 | 0 | 11 | -172 | 98
O=[N+]([O-])c1ccc(Cl)c(/C=N/N2CCN(c3ccccc3)CC2)c1 | 3 | 8 | 0 | 58* | 1 | 85
Cc1ccccc1NC(=O)/C=C/c1ccc([N+](=O)[O-])s1 | / | / | 1 | 50* | / | 95
Cc1ccc(S(=O)(=O)n2nnc3ccccc32)c(C)c1C | -1 | -1 | 0 | -2 | 0 | 80
Cc1ccc(OCC(O)Cn2c(=N)n(Cc3ccccc3)c3ccccc32)cc1 (configuration not stated) | 2 | 5 | -1 | 1 | 2 | 90
COc1ccc(-c2sc3cc4c(cc3c2C#CC2(N)CCCCC2)OCO4)cc1 | -29 | 7 | / | 66* | -44 | 110
COc1cccc(Nc2nnc(SCC3CCCCO3)s2)c1 (configuration not stated) | 0 | -6 | 3 | 51* | -1 | 105
Cc1nc2c(cc1C#N)C(=O)c1ccccc1-2 | 1 | -3 | 0 | 159* | 2 | 107
Cc1cc(NC(=O)CSc2nc3c(c(=O)n2-c2ccc(Cl)cc2)SCC3)no1 | 0 | 2 | 45* | 3 | 1 | 103
COc1ccccc1Nc1ncccc1[N+](=O)[O-] | 4 | 12 | 0 | 53* | 0 | 106
O=C(NCCCn1ccnc1)c1cccc(Cl)c1 | 2 | 1 | 1 | 14 | -5 | 112
CCCCn1c(-c2cccs2)nc2nc3ccccc3nc21 | i | -5 | 0 | 25 | i | 100
Cc1cc(C(=O)N/N=C/c2c(C)n(C)c3ccccc23)n[nH]1 | -14 | 5 | 0 | 77* | -15 | 89
O=C(Cc1cccs1)N/N=C\c1ccc(O)cc1 | -4 | -2 | 0 | 1 | 0 | 102
COc1ccc(S(=O)(=O)N2CCCCC2c2cc(C(=O)N3CCOCC3)no2)cc1 (configuration not stated) | 3 | 6 | / | / | 4 | /
C[C@H]1COc2cc(Br)ccc2S(=O)(=O)N1Cc1cn(Cc2ccc(Br)cc2)nn1 | 1 | 3 | / | / | 0 | /
CC(OC(=O)CCCN=C1NS(=O)(=O)c2ccccc21)C(=O)c1ccccc1 (configuration not stated) | 5 | -2 | 0 | 59* | -3 | 99
COc1ccc(/C=N/OCC(=O)N=Nc2c(O)[nH]c3ccc(Br)cc23)cc1OC | 6 | -5 | -1 | 78* | -1 | 109
O=[N+]([O-])c1cncc2[nH]cnc12 | -3 | 3 | / | / | 0 | /
